Our source for the growth values is PubChem BioAssay (NCI).

Some test systems named below: SK-MEL-2 melanoma; EKVX NSCLC; SN12C renal; UO-31 renal; TK-10 renal; ACHN renal; CAKI-1 renal; A498 renal; CCRF-CEM leukemia; MOLT-4 leukemia; SR leukemia; RPMI-8226 leukemia; OVCAR-8 ovarian; OVCAR-5 ovarian; OVCAR-4 ovarian; SK-OV-3 ovarian; IGROV1 ovarian; OVCAR-3 ovarian; HS 578T breast; NCI/ADR-RES ovarian.
Holding throughout (assay): NCI-60 one-dose screen, 48 h (100 = growth as untreated, 0 = no growth, -100 = all killed)
What all share (settings): 10 µM unless noted

Each structure is given as a SMILES string. This is part of a sample that, as a whole, favours compounds with a hit. Of some 83,000 tested, about 20% had one in any assay.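 Single-concentration screen, 48 h exposure, 96-well plates. Endpoint: percent growth. Below 10 = active.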 Unmarked numbers belong to inactive results. Active and inactive are the calls of the source.

On to `COc1ccc(N=Nc2c(N)nn3c(-c4cc5cc(Br)ccc5oc4=O)ccnc23)cc1`, for which the growth with SK-MEL-2 melanoma was 29.6%; in the assay with EKVX NSCLC it was 34.8%; in the assay with SN12C renal, 17.6%; in the assay on UO-31 renal, 8.11% (active); in the assay on TK-10 renal, 62%; in the assay on ACHN renal it was -21.2% (active). The growth in the assay with CAKI-1 renal was 12%; in the assay on A498 renal it was 36.1%; with CCRF-CEM leukemia, 96.2%; with MOLT-4 leukemia, 85.6%; in the assay on SR leukemia it was 28%; in the assay with RPMI-8226 leukemia it was 48.5%. The growth with OVCAR-8 ovarian is 19.5%; with OVCAR-5 ovarian, 33.4%; with OVCAR-4 ovarian, 32.2%; in the assay with SK-OV-3 ovarian, 17.4%; with IGROV1 ovarian it was 6.35% (active); in the assay with OVCAR-3 ovarian, 25.3%. Further, the figures for the growth in the assay with HS 578T breast and in the assay with NCI/ADR-RES ovarian were 35.4% and 15.5%, respectively.
For `Cc1cccc(/C=C/c2ccc(NC(=S)NCCCCN(C)C)cc2)c1`, the growth with SK-MEL-2 melanoma was -79.6% (active); in the assay on EKVX NSCLC, -90.5% (active); in the assay on SN12C renal, -84.5% (active); with UO-31 renal it was -93.2% (active); in the assay with TK-10 renal, -89.8% (active); with ACHN renal, -100% (active). Besides, the growth in the assay with CAKI-1 renal was -89.6% (active); in the assay on A498 renal, -83.7% (active); with CCRF-CEM leukemia, -36.6% (active); with MOLT-4 leukemia, -16.1% (active); in the assay with SR leukemia, -17.4% (active); in the assay on RPMI-8226 leukemia, -26.1% (active). Moreover, the growth is -62.3% (active) in the assay on OVCAR-8 ovarian; -94.2% (active) in the assay with OVCAR-5 ovarian; -93.7% (active) in the assay on OVCAR-4 ovarian; -65.9% (active) with SK-OV-3 ovarian; -91% (active) in the assay on IGROV1 ovarian; -55.4% (active) in the assay with OVCAR-3 ovarian. Moreover, the growth in the assay with HS 578T breast is -54% (active); in the assay on NCI/ADR-RES ovarian it was -95.1% (active).
For the compound `O=C1NC(=S)/C(=C/c2cn(-c3ccccc3)nc2-c2ccccc2)S1`, the growth is -4.17% (active) with SK-MEL-2 melanoma; 2.24% (active) in the assay on EKVX NSCLC; 16% in the assay with SN12C renal; 16.7% in the assay with UO-31 renal; 34.3% with TK-10 renal; 20.1% in the assay with ACHN renal. For the same compound, the growth in the assay on CAKI-1 renal is 28.3%; in the assay on A498 renal, -4.62% (active); in the assay with CCRF-CEM leukemia it was 30.9%; in the assay on MOLT-4 leukemia it was 33.5%; in the assay with SR leukemia, 83.4%; with RPMI-8226 leukemia, 5.49% (active). For the same compound, the growth in the assay with OVCAR-8 ovarian was 31.7%; with OVCAR-5 ovarian, 47.9%; in the assay on OVCAR-4 ovarian, 25.4%; in the assay with SK-OV-3 ovarian, 35.5%; with IGROV1 ovarian, 29.1%; with OVCAR-3 ovarian, 36.7%. Moreover, the values for the growth in the assay with HS 578T breast and in the assay on NCI/ADR-RES ovarian were 8.03% (active) and 18.6%, respectively.
As for `O=c1[nH]c2ccccc2cc1COc1ccc(Nc2nccc(-c3ccc(Cl)cc3)n2)cc1`, the growth is 99.6% in the assay with SK-MEL-2 melanoma; 104% with EKVX NSCLC; 100% with SN12C renal; 98.7% in the assay with UO-31 renal; 111% in the assay on TK-10 renal; 84.9% in the assay with ACHN renal. Besides, the growth was 87.5% in the assay with CAKI-1 renal; 118% in the assay on A498 renal; 103% in the assay on CCRF-CEM leukemia; 102% with MOLT-4 leukemia; 103% with SR leukemia; 108% in the assay on RPMI-8226 leukemia. Further, the growth in the assay on OVCAR-8 ovarian was 102%; in the assay on OVCAR-5 ovarian it was 106%; in the assay with OVCAR-4 ovarian, 95.6%; in the assay with SK-OV-3 ovarian it was 94.5%; with IGROV1 ovarian, 102%; in the assay with OVCAR-3 ovarian, 138%. For the same compound, the values for the growth in the assay with HS 578T breast and in the assay with NCI/ADR-RES ovarian were 85.7% and 101%, respectively.
For the compound `Fc1ccc(F)c(CNc2nc(SCCN3CCOCC3)nc3c2cnn3CC(Cl)c2ccc(Br)cc2)c1` (stereo not given), the growth with SK-MEL-2 melanoma was 5.82% (active); in the assay with EKVX NSCLC it was 45.1%; with SN12C renal it was 28.9%; in the assay on UO-31 renal, 9.3% (active); with TK-10 renal it was 44.8%; in the assay on ACHN renal, 10.6%. The growth is 26.7% in the assay on CAKI-1 renal; 64.8% with A498 renal; 11.1% in the assay on CCRF-CEM leukemia; -22.6% (active) with MOLT-4 leukemia; 0.635% (active) with SR leukemia; 2.73% (active) in the assay on RPMI-8226 leukemia. Also, the growth in the assay with OVCAR-8 ovarian was 31.9%; in the assay with OVCAR-5 ovarian, 63%; in the assay on OVCAR-4 ovarian it was 23.2%; with SK-OV-3 ovarian, 47%; in the assay with IGROV1 ovarian it was 45.6%; in the assay on OVCAR-3 ovarian it was 45.2%. Also, the results for the growth with HS 578T breast and in the assay with NCI/ADR-RES ovarian were 23.4% and 22.8%, respectively.
With `Nc1cc2ccccc2c(=O)n1NC(=O)c1ccc(Br)cc1`, the growth was 108% with SK-MEL-2 melanoma; 83.2% in the assay on EKVX NSCLC; 95.5% in the assay on SN12C renal; 74.9% with UO-31 renal; 116% in the assay with TK-10 renal; 104% in the assay on ACHN renal. Moreover, the growth in the assay on CAKI-1 renal is 83.8%; in the assay on A498 renal, 189%; with CCRF-CEM leukemia, 86.4%; with MOLT-4 leukemia, 90.8%; with SR leukemia it was 72.5%; with RPMI-8226 leukemia, 92.1%. For the same compound, the growth in the assay on OVCAR-8 ovarian was 98.6%; in the assay with OVCAR-5 ovarian it was 97.8%; in the assay on OVCAR-4 ovarian, 91%; in the assay on SK-OV-3 ovarian, 115%; with IGROV1 ovarian it was 101%; in the assay with OVCAR-3 ovarian it was 79.2%. Also, the growth was 102% in the assay on HS 578T breast and 93% in the assay with NCI/ADR-RES ovarian.
On to `CN(C)CCOc1ccc(C(=O)C2[C@H](c3ccc(Cl)cc3)[C@@H](c3ccccc3)NC23C(=O)Nc2ccc(Cl)cc23)cc1` (stereo not given in full), for which the growth is -92.5% (active) in the assay with SK-MEL-2 melanoma; -93.9% (active) in the assay with EKVX NSCLC; -94.5% (active) in the assay on SN12C renal; -99.7% (active) in the assay on UO-31 renal; -96.7% (active) in the assay with TK-10 renal; -100% (active) with ACHN renal. The growth with CAKI-1 renal is -98.6% (active); in the assay on A498 renal, -95.9% (active); with CCRF-CEM leukemia, -65.4% (active); in the assay with MOLT-4 leukemia, -77.4% (active); with SR leukemia, -77.4% (active); in the assay with RPMI-8226 leukemia it was -43.6% (active). Further, the growth in the assay with OVCAR-8 ovarian is -67.9% (active); with OVCAR-5 ovarian it was -79.2% (active); in the assay on OVCAR-4 ovarian, -91.5% (active); in the assay on SK-OV-3 ovarian, -86.4% (active); with IGROV1 ovarian it was -87% (active); with OVCAR-3 ovarian it was -51.4% (active). Moreover, the figures for the growth with HS 578T breast and in the assay with NCI/ADR-RES ovarian were -29.4% (active) and -90.7% (active), respectively.
As to `CCCCNC(=S)Nc1ccc(OCc2nc3ccc(Cl)cc3[nH]2)cc1`, the growth was 7.47% (active) with SK-MEL-2 melanoma; 28.9% in the assay with EKVX NSCLC; 19.2% in the assay on SN12C renal; 5.99% (active) with UO-31 renal; 36.6% in the assay with TK-10 renal; 5.02% (active) with ACHN renal. Besides, the growth in the assay with CAKI-1 renal is 21.6%; in the assay with A498 renal it was 90%; in the assay on CCRF-CEM leukemia it was 7.96% (active); with MOLT-4 leukemia, 9.85% (active); in the assay on SR leukemia, 2.29% (active); with RPMI-8226 leukemia, -0.388% (active). The growth was 38.7% in the assay with OVCAR-8 ovarian; 28.2% with OVCAR-5 ovarian; 21.5% with OVCAR-4 ovarian; 75.4% with SK-OV-3 ovarian; 12.9% in the assay on IGROV1 ovarian; 13.6% in the assay with OVCAR-3 ovarian. For the same compound, the growth with HS 578T breast is 28.5%; in the assay on NCI/ADR-RES ovarian it was 21.6%.
